# According to the supplement of paper PMC5940239:
# System: Madurella mycetomatis MM55
# Assay: percent growth relative to solvent control; higher = less inhibition, active = 20 or less
# Settings: 100 µM; 7 days
row,Compound,percent growth
1,O=[N+]([O-])c1cn2c(n1)OC[C@@H](OCc1ccc(OC(F)(F)F)cc1)C2,97.3% (inactive)
2,COc1ccc(N(CCc2cccc(C)n2)C(C)=O)cc1,101% (inactive)
3,O=C(Nc1nc(-c2ccccn2)cs1)C1CC1c1ccccc1F (stereo not drawn),46.7% (inactive)
4,O=C(C(Cc1c[nH]c2ccccc12)NS(=O)(=O)c1ccc(Cl)cc1)N1CCCCC1 (stereo not drawn),43.6% (inactive)
5,CC(C)(C)n1nc(Cc2cccc3ccccc23)c2c(N)ncnc21,69.6% (inactive)
6,CC(=O)N1CCN(c2ccc(Oc3ccc(Cl)cc3O)cc2)CC1,102% (inactive)
7,NS(=O)(=O)c1cccc(-c2ccc3ncc(N4CCOCC4)nc3c2)c1,106% (inactive)
8,COc1cccc(OCC(=O)c2ccc(Br)cc2)c1,81.3% (inactive)
9,O=C(Nc1ccc(F)c(-c2nc3cc(-c4ccccc4)cnc3[nH]2)c1)N1CCCC1,95.8% (inactive)
10,CS(=O)(=O)c1ccc(C(=O)N(CC2CCCO2)c2nc3ccccc3s2)cc1[N+](=O)[O-] (stereo not drawn),110% (inactive)
11,COc1ccccc1C(C)NCC(=O)Nc1cc(C(F)(F)F)ccc1Cl (stereo not drawn),28.7% (inactive)
12,CC(C)(CN)c1nc(-c2ccc(Cl)c(O)c2)c(-c2ccnc(N)n2)[nH]1,88.2% (inactive)
13,CCN(CC)CCCN1CCN(C(=O)c2cccc(-c3noc(C(F)(F)F)n3)c2)CC1,118% (inactive)
14,Nc1cccnc1Nc1ccc(Cl)cc1,80.6% (inactive)
15,C[C@H]1COc2c(N3CCN(C)CC3)c(F)cc3c(=O)c(C(=O)O)cn1c23,89.5% (inactive)
16,CC1CS(=O)(=O)CCN1/N=C/c1ccc([N+](=O)[O-])o1 (stereo not drawn),96.8% (inactive)
17,CC(=O)NCC1CN(c2ccc(-c3ccc(CO)cc3)c(F)c2)C(=O)O1 (stereo not drawn),112% (inactive)
18,COc1cccc(OC)c1C(=O)Nc1ccc(Cl)c(-c2nc3ccccc3s2)c1,78.4% (inactive)
19,CC1CCCN(C(=O)C(C)Nc2cc(Cl)ccc2N2CCOCC2)C1 (stereo not drawn),53.8% (inactive)

row,Compound,percent growth
1,CC(C)(C)c1cnc(NC(=O)c2ccccc2O)s1,99.3% (inactive)
2,NCCCC(N)(C(=O)O)C(F)F (stereo not drawn),133% (inactive)
3,CCCNC(=O)N1CCC2(CC1)CC(=O)c1cc(C)ccc1O2,102% (inactive)
4,Cc1cc(C(=O)Nc2cnn(Cc3ccc(Cl)cc3Cl)c2)no1,121% (inactive)
5,Clc1cccc(CO[C@H]2CCc3ccccc3[C@@H]2n2ccnn2)c1,64.8% (inactive)
6,Cc1ccc(S(=O)(=O)n2cc(-c3ccnc(N)c3)c3cc(Br)cnc32)cc1,25.4% (inactive)
7,Clc1cccc(C(c2ccc(CN3CCNCC3)cc2)n2ccnc2)c1 (stereo not drawn),115% (inactive)
8,Cc1cc2nc(NC(=O)C(C)(C)C)nc(Cl)c2n1Cc1ccc(Cl)cc1,82.9% (inactive)
9,COc1ccc(Nc2ccccc2NC(=O)c2ccc(O)nc2)cc1,85.8% (inactive)
10,O=C(Nc1ccnc(-c2cccnc2)n1)c1cc(C(F)(F)F)cc(C(F)(F)F)c1,169% (inactive)
11,Cc1cc(C(=O)Nc2ccc(-c3ccccc3)cc2)no1,199% (inactive)
12,CCn1cnc2c(Nc3cc(F)cc(F)c3)nc(C#N)nc21,95.2% (inactive)
13,O=C(NC1CC1)c1ccc(CSCc2ccccc2Cl)o1,41.5% (inactive)
14,CCN(CC)C(=O)N1CCN(C)CC1,89.3% (inactive)
15,CCOc1ccc(OCC(=O)Nc2cc(C)cc(C)c2)cc1,89.4% (inactive)
16,CO[C@H]1/C=C/O[C@@]2(C)Oc3c(C)c(O)c4c(O)c(/c(=C/NN5CCN(C)CC5)c(O)c4c3C2=O)=N\C(=O)/C(C)=C\C=C/[C@H](C)[C@H](O)[C@@H](C)[C@@H](O)[C@@H](C)[C@H](OC(C)=O)[C@@H]1C,92.6% (inactive)
17,O=C(C1CCN(c2nnnn2-c2ccccc2)CC1)N1CCc2ccccc2C1,56.4% (inactive)
18,O=C(Nc1ccccc1-c1nc2c(C(=O)O)cccc2o1)c1ccccc1,94% (inactive)
19,CCCCS(=O)(=O)Nc1ccc2cnn(C)c2c1,106% (inactive)
